High-throughput results: PubChem, several laboratories
Sampled rows, rich in hits. Any-hit rate of the full collection: about 4.2%.
tim10-1 inh: growth inhibitors of tim10-1 mutant yeast; S. cerevisiae tim10-1 ts strain growth, BacTiter-Glo, 24 h; inhibition, % at 20 µM; 330,000 compounds, 2.2% hits; AID 463190;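 active = inhibition of at least 40%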;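 also: mutant grown at 25 °C; 0% = DMSO wells with yeast and 100% = wells holding no yeast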
NLRP3 yeast inh: inhibitors of NALP3 inflammasome in yeast | Yeast reconstituted NLRP3/ASC/caspase-1, beta-gal luminescence, 24 h | inhibition, % at 10 µM | 330,000 compounds, 0.39% hits | AID 2825;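 active = inhibition of 50% or more; inactive = inhibition below 50%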;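 also: plate controls were induced DMSO wells for no effect and uninduced yeast grown without galactose for full effect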
TIM10 inh: TIM10 yeast growth inhibition; S. cerevisiae TIM10 strain growth, BacTiter-Glo luminescence, 24 h; 330,000 compounds, 1.4% hits; AID 463195; inhibition, % at 10 µM;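 active = inhibition of 40% or more at the single tested concentration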;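 also: wild-type TIM10 isogenic control strain grown at permissive 25 °C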
NALP1 inh: blocks the NALP1 inflammasome reconstituted in yeast; S. cerevisiae NALP1/ASC/caspase-1 growth, X-gal OD620, 72 h; inhibition, % at 10 µM; 280,000 compounds, 0.61% hits; in the data active = inhibition mostly above about 24%, no sharp cut-off; inactive = mostly below about 32%
PfHsp90 yeast 2: growth inhibition of yeast expressing Plasmodium Hsp90; S. cerevisiae expressing PfHsp90, BacTiter-Glo ATP, 48 h; yeast lacking PDR1 and PDR3 efflux regulators; inhibition, % at 9.4 µM; 310,000 compounds, 0.32% hits;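 active = every replicate shows inhibition above about 80%, whatever the replicate mean, limit read from the data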;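 also: 0% = DMSO neutral controls and 100% = 20 µM radicicol positive controls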
tim23-1 inh: inhibits growth of tim23-1 mutant yeast. S. cerevisiae tim23-1 growth, BacTiter-Glo luminescence, 24 h. inhibition, % at 20 µM. 330,000 compounds, 1.3% hits. AID 463212;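 active = growth inhibition of the mutant yeast at or above 50%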;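 also: temperature-sensitive mutant grown at 25 °C; plate controls were DMSO-treated mutant yeast for no effect and medium wells lacking yeast for full effect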
TIM10 conf: confirmation of TIM10 yeast growth inhibitors | shares compounds with TIM10 inh | S. cerevisiae tim10 strain growth, BacTiter-Glo luminescence, 24 h | inhibition, % at 10 µM | 4,600 compounds, 63% hits | AID 463215;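 active = inhibition of yeast growth at or above a set limit in either of two replicates at 10 µM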;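 also: this counterscreen used the strain with wild-type TIM10; 0% = yeast with DMSO and 100% = medium wells lacking yeast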
tim23-1 confirm: tim23-1 yeast growth inhibition, confirmed; shares compounds with tim23-1 inh; S. cerevisiae tim23-1 growth, BacTiter-Glo luminescence, 24 h; inhibition, % at 20 µM; 4,400 compounds, 83% hits; AID 463218;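 active = inhibition above about 39% in either of two replicate wells at 20 µM, limit read from the data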;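 also: temperature-sensitive tim23-1 mutant grown at 25 °C; 0% = DMSO wells with yeast and 100% = medium wells without yeast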
Starred values were filed as active, the others as inactive; x = no result shown.

SMILES	tim10-1 inh	NLRP3 yeast inh	TIM10 inh	NALP1 inh	PfHsp90 yeast 2	tim23-1 inh	TIM10 conf	tim23-1 confirm
CC1CCCC(NC(=O)COC(=O)c2ccccc2[N+](=O)[O-])C1C (stereo not given)	13.3	15.8	-4.0	-0.9	-25.5	-5.8	x	x
Cc1cc(C(=O)CCl)c(C)n1Cc1ccco1	37.7	-83.1	46.1*	-16.4	x	34.4	33.9*	x
O=C(C(=O)N(Cc1ccccc1)Cc1ccccc1)c1c(-c2ccccc2)[nH]c2ccccc12	x	x	x	x	-34.9	x	x	x
CC1CCc2cc(F)cc3c(O)c(C(=O)NCc4ccco4)c(=O)n1c23 (stereo not given)	29.8	30.5	49.2*	3.3	12.7	54.9*	-3.6	51.5*
CC1=C(C)/C(=N/OC(=O)c2cccc([N+](=O)[O-])c2)C=CC1=O	39.7	-0.4	40.7*	2.1	x	61.7*	19.2	85.8*
COc1cccc(/C=C2\N=C(SC)SC2=O)c1OC	28.6	11.6	28.3	-1.5	21.1	17.6	x	x
Nc1cccc2c1C(=O)N(C(=O)/C=C/c1cccc(Br)c1)C2=O	x	x	x	5.1	11.8	x	x	x
Cc1cc(=O)n2c3ccccc3n(C)c2n1	4.9	17.4	-2.3	8.4	-19.8	1.3	x	x
CCCCNC(=O)Nc1nc2ccc(CC)cc2s1	35.3	18.1	40.0	7.2	x	27.9	29.9	x
COc1c(O)cc2c(c1O)C(=O)CC(c1ccccc1)O2 (stereo not given)	28.2	19.5	8.8	-17.6	x	43.8	x	x
CCC(CC)c1nnc(NC(=O)c2cc([N+](=O)[O-])ccc2N2CCOCC2)s1	-13.4	20.0	-4.7	x	-9.5	-2.0	x	x
O=C(Nc1ccc([N+](=O)[O-])cc1)Nc1ccc(OC(F)F)c(Cl)c1	x	x	x	36.0	-54.0	x	x	x
COC(=O)C1C2C=CC3(CN(c4cccc(Cl)c4)C(=O)C13)O2 (stereo not given)	14.5	2.0	4.4	-21.6	9.1	14.8	x	x
C=CCn1c(C(C)NC(=O)COC)nc2ccccc21 (stereo not given)	-3.0	11.3	96.7*	x	21.2	2.7	-18.9	x
O=C(Nc1ccc2oc(-c3ccccc3)nc2c1)c1cccs1	23.1	49.2	72.8*	-58.5	24.7	53.3*	-1.1	75.7*
Cc1cccc(/C=C2\CCC(=C3SCCCS3)C2=O)c1	34.1	36.0	44.4*	6.9	20.0	49.2	66.2*	x
O=Nc1ccc(NOC(=O)c2ccccc2Br)cc1	20.3	26.8	61.5*	24.1	3.1	56.6*	59.9*	72.9*
CCOc1ccc2nc(-c3cc(NC(C)=O)ccc3O)sc2c1	7.8	9.7	8.9	11.2	-21.0	1.4	x	x
O=S(=O)(NCc1cccnc1)c1ccc2ccccc2c1	7.4	7.7	10.6	19.2	14.4	9.6	x	x
O=c1[nH]c2ccccc2nc1-c1ccccc1	-14.6	31.0	7.8	10.9	-40.2	15.9	x	x
Cn1c(=NC(=O)C(C)(C)C)sc2cccc(F)c21	1.7	34.6	-10.5	-1.1	-1.9	18.7	x	x
COc1ccc(C)cc1NC(=O)CCc1ccc(S(=O)(=O)N2CCOCC2)cc1	10.0	1.2	1.7	x	-10.4	12.9	x	x
CC(C)OP(=O)(OC(C)C)/C(C=O)=N\Nc1ccc([N+](=O)[O-])cc1	38.2	40.9	50.9*	-4.3	-18.6	67.2*	49.9*	67.5*
CC(C)/C=C(/C(=O)c1ccc(Cl)cc1Cl)n1cncn1	20.1	16.1	41.8*	8.8	67.9	41.2	5.9	x
CCC(O)(CC)C(=O)N/N=C/c1cc(Br)cc(Br)c1O	14.0	14.2	57.9*	-5.8	-19.0	66.9*	49.0*	73.0*
SMILES	tim10-1 inh	NLRP3 yeast inh	TIM10 inh	NALP1 inh	PfHsp90 yeast 2	tim23-1 inh	TIM10 conf	tim23-1 confirm
CCOCC(=O)Nc1cc(C(=O)Nc2ccccc2)ccc1Cl	19.2	6.4	53.7*	3.9	7.3	60.3*	45.0*	67.4*
Cc1ccccc1OCCn1c(S(=O)(=O)O)nc2c(N)ncnc21	3.5	-11.0	-13.2	-6.4	-23.1	-4.9	x	x
Cc1ccc2cc3cc(C(=O)NCCCN4CC(C)CC(C)C4)oc3nc2c1 (stereo not given)	25.1	-11.4	61.4*	24.8	-29.4	26.0	26.6	x
CCOC(=O)c1sc2ccccc2c1OC(=O)c1ccccc1OC	35.4	3.6	48.5*	31.3	1.2	53.8*	44.4*	50.2*
CNC(=S)N/N=C(\C)c1ccc(C(C)(C)C)cc1	30.8	26.8	48.1*	18.9	2.7	50.0*	0.1	37.8
O=C(Nc1ccc2c(c1)nc1n2CCN(Cc2ccccc2)C1)c1cccs1	28.1	34.7	66.7*	37.6	-4.8	53.2*	57.4*	73.3*
CCOC(=O)c1cc(-c2ccncc2)nc2c1c(C)nn2C	37.3	24.1	45.3*	2.7	-19.2	53.2*	41.4*	50.8*
CC(=O)Nc1ccc(/C=C2\CCc3ccccc3C2=O)cc1	34.2	29.9	41.0*	24.5	29.7	61.4*	36.3*	46.0*
Cc1cccc(-n2cc(-c3ccc([N+](=O)[O-])cc3)[nH]c2=S)c1	2.1	16.4	8.9	22.9	-0.3	-12.3	x	x
Cc1ccc2nc(N(CCCN(C)C)C(=O)c3cc(-c4cccs4)nc4ccccc34)sc2c1	39.6	30.7	40.6*	15.4	-42.4	60.4*	41.6*	30.8
COc1ccc(OC)c(S(=O)(=O)NCCS(=O)(=O)N2CCN(c3ccccc3)CC2)c1	14.7	12.8	1.1	-3.1	10.0	14.2	x	x
Oc1ccccc1-c1nc(NC2CCCC2)c2ccccc2n1	29.6	0.6	44.0*	24.3	115.2*	64.4*	35.1*	57.5*
COCCN(CC(=O)Nc1cccc(S(=O)(=O)N2CCCC2)c1)Cc1nc2ccccc2c(=O)[nH]1	-7.7	11.4	8.1	x	-18.0	-0.3	x	x
CCCc1ccc(O)c(N=Cc2cc(Br)cc(OCC)c2O)c1	37.4	31.6	43.1*	2.3	9.2	56.5*	32.9*	74.3*
Cc1ccc(N2CC(C(=O)N3CCC(C(=O)NC(C)(C)C)CC3)CC2=O)cc1 (stereo not given)	6.0	6.1	-14.3	14.1	20.7	12.6	x	x
CCCC/C(O)=C1\C(=O)CC(C)(C)CC1=NCCCCCC(=O)O	3.9	13.3	10.5	-11.7	1.4	-4.7	x	x
O=C1CC(c2ccco2)CC(O)=C1C=Nc1cc(Cl)ccc1O (stereo not given)	23.5	18.1	16.0	23.9	10.1	-5.8	x	x
CCOC(=O)N1CCC2(CC1)C(C#N)=C(N)Oc1c2c(C)nn1-c1cccc(Cl)c1	30.8	13.2	43.8*	-7.1	15.3	58.4*	30.1	58.0*
